Source: paper PMC4336329 (PLoS ONE, 2015)
Hit rate of the full screen: of about 310,000 compounds, about 14,000 (4.5%) showed an effect of 50% or more. Effects have a minus sign here. Shown is part of a subset that was picked to be rich in strong results.

molecular target: human ether-à-go-go-related gene (hERG) potassium channel (human, UniProt Q12809); assay: primary screen, population patch clamp on CHO cells stably expressing hERG; higher = less effect of the substance
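Note: peak tail current of the secondary pulse compared with the same well before compound.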

Sequence of human ether-à-go-go-related gene (hERG) potassium channel (Q12809 whole entry, looked up): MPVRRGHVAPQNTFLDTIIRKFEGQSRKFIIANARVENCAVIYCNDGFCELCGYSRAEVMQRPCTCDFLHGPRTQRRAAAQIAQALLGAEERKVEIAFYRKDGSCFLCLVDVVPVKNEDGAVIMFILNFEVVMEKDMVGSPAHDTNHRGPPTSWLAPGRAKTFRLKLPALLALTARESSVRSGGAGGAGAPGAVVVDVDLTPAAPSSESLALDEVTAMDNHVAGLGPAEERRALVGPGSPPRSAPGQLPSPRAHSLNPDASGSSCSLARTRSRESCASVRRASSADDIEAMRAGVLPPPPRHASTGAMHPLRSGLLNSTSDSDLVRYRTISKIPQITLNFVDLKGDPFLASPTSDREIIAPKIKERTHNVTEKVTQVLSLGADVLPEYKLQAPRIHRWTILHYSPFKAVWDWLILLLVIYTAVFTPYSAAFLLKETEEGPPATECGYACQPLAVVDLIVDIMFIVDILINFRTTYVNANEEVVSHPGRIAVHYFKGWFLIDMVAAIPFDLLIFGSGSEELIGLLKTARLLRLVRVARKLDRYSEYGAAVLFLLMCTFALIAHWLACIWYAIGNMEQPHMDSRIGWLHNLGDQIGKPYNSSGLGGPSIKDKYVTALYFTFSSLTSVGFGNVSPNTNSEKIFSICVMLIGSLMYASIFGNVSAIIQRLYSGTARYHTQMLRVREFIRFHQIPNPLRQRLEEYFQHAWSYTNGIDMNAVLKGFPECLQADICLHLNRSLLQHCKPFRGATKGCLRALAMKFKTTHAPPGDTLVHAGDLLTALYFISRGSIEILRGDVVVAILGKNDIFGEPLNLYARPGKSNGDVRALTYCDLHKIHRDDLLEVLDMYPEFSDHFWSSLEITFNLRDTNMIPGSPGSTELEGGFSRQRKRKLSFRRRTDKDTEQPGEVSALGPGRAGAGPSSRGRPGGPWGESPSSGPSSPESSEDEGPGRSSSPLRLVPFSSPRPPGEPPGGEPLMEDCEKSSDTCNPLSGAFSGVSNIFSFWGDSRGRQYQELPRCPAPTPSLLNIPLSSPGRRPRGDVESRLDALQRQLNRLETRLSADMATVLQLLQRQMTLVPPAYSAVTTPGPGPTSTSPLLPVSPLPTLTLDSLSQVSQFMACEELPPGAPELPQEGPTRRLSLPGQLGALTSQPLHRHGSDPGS

Point of comparison: CCCCCn1c(CN2CCN(C(=O)OCC)CC2)nc2c1c(=O)n(C)c(=O)n2C, “hERG current change (%, negative = inhibition) at 10uM” value -34.6%. Against it:
- COC(=O)c1c(NC(=O)COC(=O)C2CCC2)sc(C)c1C — higher, -13.4%
- Fc1ccc(-c2n[nH]c(=S)n2Cc2ccccc2)cc1 — higher, 7.48%
- NCc1nc(-c2ccc(Cl)cc2)no1 — higher, 11.2%
- CCOC(=O)COn1c(=O)c(-c2ccc(OC)c(OC)c2)[n+]([O-])c2ccccc21 — higher, -11.9%
- O=C(Nc1ccc2c(c1)OCO2)c1ccc(CO)cc1 — higher, 4.24%
- CN1CCC(=NNC(=O)c2cc(-c3ccc(Cl)cc3)n[nH]2)CC1 — higher, -16.4%
- c1ccc(-c2cccc(-c3ccccc3)n2)cc1 — higher, 18.4%
- CCOc1ccc(CCNC(=O)COC(=O)C2CC2)cc1OCC — higher, 3.41%
- Cc1nnc(SCC(=O)Nc2ccc3c(c2)OCCO3)n1N — higher, 12.4%
- CSc1ccccc1NC(=O)c1c(Br)cnn1C — higher, -1.39%
- CCOCCn1c(CN2CCCC(C)C2)nc2c1c(=O)n(C)c(=O)n2C (centres unmarked) — higher, 11.7%
- CCCCCCn1c(CN2CCN(C)CC2)nc2c1c(=O)n(C)c(=O)n2C — lower, -80.9%
- CCOC(=O)N1CCN(Cc2nc3c(c(=O)[nH]c(=O)n3C)n2CCCc2ccccc2)CC1 — lower, -37.5%
- CCCCCn1c(CN2CCN(C(=O)OCC)CC2)nc2c1c(=O)[nH]c(=O)n2C — lower, -69.8%
- CCCCCCn1c(CN2CCC(C)CC2)nc2c1c(=O)n(C)c(=O)n2C — higher, -8.75%
- CCCCCCn1c(CN2CCN(C(=O)OCC)CC2)nc2c1c(=O)n(C)c(=O)n2C — lower, -53.5%
- CCCCCCn1c(CN2CCCCC2)nc2c1c(=O)n(C)c(=O)n2C — lower, -35.7%
- CCCCn1c(CN2CCN(C(=O)OCC)CC2)nc2c1c(=O)[nH]c(=O)n2C — higher, 6.72%
- CCCCn1c(CN2CCN(C(=O)OCC)CC2)nc2c1c(=O)n(C)c(=O)n2C — higher, -18.1%
- CCCCCCn1c(CN2CCCC(C)C2)nc2c1c(=O)n(C)c(=O)n2C (centres unmarked) — lower, -58.1%
- CCCCCn1c(CN2CCN(C)CC2)nc2c1c(=O)n(C)c(=O)n2C — higher, -33.1%
- CC1CCC(NC(=O)C2CC(=O)N(c3ccc4c(c3)OCCO4)C2)CC1 (centres unmarked) — higher, 8.92%
- COc1ccc(N(C(=O)c2ccco2)S(=O)(=O)c2ccccc2)cc1 — lower, -44.3%
- COc1cccc(NC(=O)CSc2nnnn2C(C)C)c1 — higher, 2.64%
- COc1ccc(-c2nsc3c(N4CCCCC4C)ncnc23)cc1 (centres unmarked) — higher, 33.3%
- Cc1nnc(NC(=O)C2CCCO2)s1 (centres unmarked) — higher, 3.17%
- CCn1c2ccccc2c2cc(CN3CCN(S(=O)(=O)CC)CC3)ccc21.O=C(O)C(=O)O — higher, -13.4%
- Cc1cc(OCC(=O)OC(C)(C)C)c2c3c(c(=O)oc2c1)CCC3 — higher, 5.64%
- Cc1ccc(NC2CCCN(C(=O)c3cnc4ccccn4c3=O)C2)cc1C (centres unmarked) — higher, -3.33%
- CCOc1ccc(S(=O)(=O)NCc2cccnc2)cc1 — higher, 15.5%
- Cc1ccc(C(=O)OC2CCOC2=O)cc1NC(=O)c1ccco1 (centres unmarked) — higher, 0.0901%
- Cc1cc(C)c2c(N)c(C(=O)NC3CC3)sc2n1 — higher, 8.51%
- CC(C)(C)CNC(CO)C12CC3CC(CC(C3)C1)C2.Cl (centres unmarked) — higher, -4.3%
- Cc1ncc(S(=O)(=O)C(C)(C)C)c(N)n1 — higher, 2.37%
- O=C(c1sc2ccccc2c1Cl)N1CCN(c2ncccn2)CC1 — higher, -9.78%
- O=C(c1cc(-c2ccccn2)nc2ccc(Cl)cc12)N1CCN(CCc2ccccc2)CC1 — higher, 6.73%
- Cc1noc(C)c1C(=O)N1CCN(C(=O)c2sc3cc(Cl)ccc3c2Cl)CC1 — lower, -47.4%
- O=C(c1sc2cccc(Cl)c2c1Cl)N1CCN(CCc2ccccn2)CC1 — higher, -28.9%
- O=C(c1sc2ccccc2c1Cl)N1CCN(c2ccccc2F)CC1 — higher, -1.51%
- O=C(c1sc2ccccc2c1Cl)N1CCN(c2ccccn2)CC1 — lower, -68.7%
- O=C(c1sc2ccccc2c1Cl)N1CCN(c2ccc(F)cc2)CC1 — higher, -3.54%
- O=C(c1sc2cc(Cl)ccc2c1Cl)N1CCN(CCc2ccccn2)CC1 — lower, -69.6%
- O=C(c1sc2ccccc2c1Cl)N1CCN(CCc2ccccn2)CC1 — lower, -60.5%
- COc1cc(C)nc(N2CCCC(C(=O)NC3CCC(C)CC3)C2)n1 (centres unmarked) — higher, -0.336%
- CCOc1ccc(CCNC(=O)CSCc2ccc(C)cc2)cc1OCC — higher, -2.33%
- Cc1cc2c(cc1C)NC(=O)CC(C(F)(F)C(F)(F)C(F)(F)F)=N2 — higher, 9.6%
- C(=N\NC1=Nc2cccc3cccc1c23)/c1cccnc1 — higher, -5.08%
- O=C(O)c1ccc(NC(=O)C(c2ccccc2)c2ccccc2)cc1 — higher, 14.3%
- COc1ccc(C2C(C#N)=C(SC)NC3=C2C(=O)CC(C)(C)C3)cc1 (centres unmarked) — higher, -15.4%
- COC(=O)[C@@H]1CCCN1Cc1c(C(=O)N2CCOCC2)nc2c(C)cccn12 — higher, 24.1%
- COc1ccccc1C(=O)Nc1ccnn1C1CCN(CCCC2CCCC2)CC1 — lower, -85.1%
- COc1ccccc1N1CCN(CC(=O)Nc2ccnn2C2CCCC2)CC1 — higher, 3.01%
- COc1ccccc1NC(=O)Nc1ccnn1C1CCCCC1 — higher, -12.7%
- O=C(Nc1ccnn1C1CCN(C2CCCC2)CC1)c1ccccc1 — higher, 1.61%
- O=C(Nc1ccnn1C1CCN(C2CCCCC2)CC1)c1ccccc1 — higher, -25.8%
- O=C(Nc1ccnn1C1CCN(CCCC2CCCC2)CC1)c1ccccc1 — lower, -73.1%
- O=C(Nc1ccnn1C1CCN(CCCC2CCCC2)CC1)c1ccccc1Cl — lower, -86.4%
- O=C(c1cc(=O)[nH]c2ccccc12)N1CCc2ccccc2C1 — higher, 11%
- O=c1c2ccccc2nc2n1CCO2 — higher, 10.2%
- COc1cc2cc(Oc3ccc4ccc(=O)oc4c3)c(=O)oc2cc1OC(C)=O — higher, 0.234%
- COc1ccc(-c2cn3cc(C(F)(F)F)cc(Cl)c3n2)cc1 — higher, 9.73%
- Cc1ccc(C(=O)Nc2nc3ccc(S(C)(=O)=O)cc3s2)o1 — higher, -0.566%
- Cc1nc(CN(C)C(=O)c2ccccc2OC2CCN(S(C)(=O)=O)CC2)cs1 — higher, 3.35%
- COc1ccccc1CNC(=O)CCC(=O)N1CCOc2ccc(Cl)cc21 — higher, -5.43%
- COc1ccc(CCNC(=O)CCC(=O)N2CCOc3ccc(Cl)cc32)cc1OC — higher, -20.2%
- COc1ccc(N2CCN(CCCNC(=O)CCC(=O)N3CCOc4ccc(Cl)cc43)CC2)cc1 — lower, -70.4%
- COc1cccc(N2CCN(C(=O)CCC(=O)N3CCOc4ccc(C)cc43)CC2)c1 — higher, -30.3%
- O=C(CCC(=O)N1CCOc2ccccc21)N1CCN(c2ccccc2)CC1 — lower, -70%
- COc1ccc(N2CCN(C(=O)CCC(=O)N3CCOc4ccc(C)cc43)CC2)cc1 — lower, -42.7%
- O=C(CCC(=O)N1CCOc2ccccc21)N1CCOCC1 — higher, -5.85%
- Cc1ccc2c(c1)N(C(=O)CCC(=O)N1CCN(c3ccccc3)CC1)CCO2 — lower, -43.8%
- COc1ccc(N2CCN(C(=O)CCC(=O)N3CCOc4ccc(Cl)cc43)CC2)cc1 — lower, -52.8%
- O=C(Oc1nsnc1N1CCOCC1)N1CCOCC1 — higher, 15.3%
- CCc1noc(C)c1C(=O)Nc1cc(C(F)(F)F)ccc1-n1cncn1 — higher, -21.3%
- O=C(Nc1cccc2nsnc12)c1ccc(-c2cccc(Cl)c2)o1 — higher, 10.4%
- FC(F)(F)c1ccccc1NC(=S)NN=C1CCCCCC1 — higher, 23.5%
- CCC(=O)N(CCc1ccccc1C)Cc1cc2cc3c(cc2[nH]c1=O)OCO3 — higher, -3.05%
- COC(=O)c1ccccc1NC(=O)Cn1nc2n(C)c3ccccc3n2c(=O)c1=O — higher, -3.54%
- Cc1ccc(N2CC(C(=O)NCCN3CCOCC3)CC2=O)cc1C (centres unmarked) — higher, 10.2%
- Cn1nnnc1P(=O)(c1ccccc1)c1ccccc1 — higher, 7.84%
- O=C1NCC(O)=C1C=NC12CC3CC(CC(C3)C1)C2 [4246017] — higher, 12.6%
- COc1ccc(NC(=O)N2c3ccc(OC)cc3C(C)=CC2(C)C)cc1 — higher, 20.1%
- CC1=C(c2ccccc2)[N+](=O)C2(CCCCC2)N1[O-] — higher, -4.49%
- COc1ccc(C2=NOC3(CC(=O)N(c4ccc(F)cc4)C3=O)C2)cc1 (centres unmarked) — higher, 15.5%
- O=C(COC(=O)c1cc([N+](=O)[O-])ccc1NCCO)Nc1ccc2c(c1)OCO2 — higher, 5.75%
- COc1ccc(-n2cc(-c3ccccc3)[n+]3c2CCCCC3)cc1.[Br-] — higher, -19.3%
- Clc1ccc(-c2cn(-c3ccc(Cl)cc3)c3[n+]2CCCCC3)cc1.[Br-] — lower, -52.7%
- COc1ccc(-n2cc(-c3ccc(OC(F)F)cc3)[n+]3c2CCCCC3)cc1.[Br-] — lower, -76.3%
- Br.FC(F)Oc1ccc(-c2csc(NNC3=NCCCCC3)n2)cc1 — lower, -47.5%
- FC(F)Oc1ccc(-n2cc(-c3ccccc3)[n+]3c2CCCCC3)cc1.[Br-] — lower, -55.6%
- Clc1ccc(-n2cc(-c3ccc(Br)cc3)[n+]3c2CCCCC3)cc1.[Br-] — lower, -49.4%
- FC(F)Oc1ccc(-n2cc(-c3ccc(Cl)cc3)[n+]3c2CCCCC3)cc1.[Br-] — lower, -78.3%
- O=C(Nc1ccc(Cl)cc1)N(C1=NCCC1)c1ccc(OC(F)F)cc1 — higher, -8.02%
- [Cl-].c1ccc(-c2c[nH]c3[n+]2CCCCC3)cc1 — higher, -2.27%
- Brc1ccc(-c2csc3[n+]2CCCCC3)cc1.[Br-] — higher, -6.25%
- COc1ccc(-c2cn(-c3ccc(Cl)cc3)c3[n+]2CCCCC3)cc1.[Br-] — higher, -31.9%
- COc1ccc(N2CCN(C(=O)COC(=O)c3ccc(OC(F)F)cc3)CC2)cc1 — higher, -26.5%
